# Rows were chosen to be rich in hits. Some 0.33% of all compounds tested hit in one or more screens of this group.
# FXIIa inh: blocks human coagulation factor XIIa activity. AID 701. purified human FXIIa, AMC substrate fluorescence, 2 h. inhibition, % at 10 µM. actives 0.2% (n = 33,000); in the data active means inhibition above about 30%;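 further: 0% = enzyme with vehicle only and 100% = no enzyme blank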
# FXIa inh: inhibitors of human coagulation factor XIa | actives 0.3% (n = 33,000) | AID 687 | purified human FXIa, fluorogenic AMC substrate cleavage | inhibition, % at 10 µM | P03951;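 active means inhibition above 40% in the primary screen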;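 further: 0% = enzyme without compound and 100% = blank wells lacking enzyme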
# Target sequence (P03951 19-387 limits assumed): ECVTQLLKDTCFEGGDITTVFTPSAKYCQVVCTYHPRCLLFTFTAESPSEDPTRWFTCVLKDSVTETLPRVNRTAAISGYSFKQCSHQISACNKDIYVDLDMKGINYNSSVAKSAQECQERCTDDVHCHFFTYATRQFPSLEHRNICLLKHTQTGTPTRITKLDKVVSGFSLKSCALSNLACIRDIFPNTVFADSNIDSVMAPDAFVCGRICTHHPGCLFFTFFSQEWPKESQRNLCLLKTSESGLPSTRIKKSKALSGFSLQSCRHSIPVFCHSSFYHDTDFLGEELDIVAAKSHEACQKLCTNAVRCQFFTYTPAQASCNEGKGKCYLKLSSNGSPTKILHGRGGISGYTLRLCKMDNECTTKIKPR
# Target sequence (P03951 388-625 limits assumed): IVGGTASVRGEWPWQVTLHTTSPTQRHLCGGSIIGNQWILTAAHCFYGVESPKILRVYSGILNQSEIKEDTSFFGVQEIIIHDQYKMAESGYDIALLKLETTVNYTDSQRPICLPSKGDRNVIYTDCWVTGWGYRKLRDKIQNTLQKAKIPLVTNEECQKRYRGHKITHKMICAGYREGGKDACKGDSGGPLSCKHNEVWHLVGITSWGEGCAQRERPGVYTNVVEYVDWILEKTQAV
# * = called active by the depositor.
SMILES,FXIIa inh,FXIa inh
COc1cc(C)c(C(C)C)cc1S(=O)(=O)NCCCn1ccnc1,5.8,4.1
COc1ccc(OCC(=O)Nc2cc(-c3nn(C)c(=O)c4ccccc34)ccc2OC)cc1,10.9,42.0*
CCc1c(O)nc(SCC(=O)NC(C)(C)C)n(-c2ccccc2)c1=O,1.3,43.2*
CC(=O)C(=Nc1ccc(Cl)cc1Cl)NNc1cccc(Cl)c1,9.1,-11.8
COC(=O)c1sc(NC(=O)CSc2nncs2)c(C(=O)OC)c1C,3.6,-7.0
COc1ccc(Cn2nc(C)n(N(C)c3ncc(C(F)(F)F)cc3Cl)c2=O)cc1,-5.4,1.3
CCOC(=O)c1sc(Nc2cccc(C)c2C)nc1C,5.0,6.8
CCCNC(=O)CN(CCc1ccccc1)S(C)(=O)=O,16.4,0.9
CCCCc1c(O)nc(SCC(=O)NC(C)(C)C)n(-c2ccccc2C)c1=O,3.0,-2.0
FC(F)(F)c1cnc(Oc2ccccc2-c2nnco2)c(Cl)c1,6.9,-4.2
Cc1c(NC(=O)c2cc3ccccc3o2)c(=O)n(-c2ccccc2)n1C,7.2,57.4*
O=c1c2cc(F)ccc2[nH]c(=S)n1CCCN1CCOCC1,-0.4,-0.9
CC1CCN(S(=O)(=O)c2ccc(NC(=O)Cc3cccs3)cc2)CC1,-15.9,14.0
CCCCOC(=O)Nc1cccc(Cl)c1C,4.2,-6.7
COC(=O)c1sc(NC(=O)CC(C)C)c(C(=O)OC)c1C,6.0,43.3*
COc1ccc(-c2nn(C)c(=O)c3ccccc23)cc1NC(=O)Cn1nc(-c2ccccc2)c2ccccc2c1=O,0.7,-5.1
O=C(/C=C/c1ccco1)NC(=S)Nc1ccc(Cl)cn1,10.6,2.1
O=C(NCc1ccccn1)c1cn(CCc2ccccc2)nn1,31.0*,3.1
CCOc1cc(S(=O)(=O)NCc2ccccc2)c(OCC)cc1-n1cnnn1,5.2,-1.8
CCn1nc(CC(=O)Nc2nnc(CC(=O)N3CCCC3)s2)c2ccccc2c1=O,-15.1,65.7*
COC(=O)CSc1nnc(C)n1-c1ccc(C)cc1,8.7,-5.6
CC1(C)C(C=C(Cl)Cl)C1C(=O)N1CCN(c2ccccc2)CC1 (stereo not given),3.4,-3.4
CC(C)(CS(=O)(=O)[O-])NC(=O)CC[N+](C)(C)CCO,10.1,0.5
Cc1ccc(C(=O)ONc2ccc(N=NC(=O)c3ccccc3O)cc2)cc1,15.3,42.6*
O=C(NCc1ccccc1)C1CCCN(S(=O)(=O)c2cccc3nonc23)C1 (stereo not given),9.3,61.1*
SMILES,FXIIa inh,FXIa inh
Cc1ccc2c(CC(=O)OC(C)C(=O)NCc3ccc4c(c3)OCO4)coc2c1 (stereo not given),0.2,-1.7
Nc1c(-c2ccccc2)cnn1-c1ccc(C(=O)O)cc1,8.7,-4.2
Cc1cccc(NC(=O)c2cc(NC(=O)c3ccco3)ccc2Cl)n1,5.7,0.1
O=C(O)c1cn(-c2ccccc2)nc1-c1cccnc1,-0.9,2.0
O=C(C1CCC1)N(CCc1ccccc1)Cc1nc2ccccc2c(=O)[nH]1,34.1*,1.0
COc1ccc(CN2CCc3ccccc3C2)c(OC)c1OC,14.2,-1.8
CCc1ccc(NC(=O)Cn2nc(C(F)(F)F)c3c2CCC3)cc1,1.8,44.2*
C=CCn1cnc2scc(-c3ccc(C)cc3)c2c1=O,-1.4,-2.6
Cc1cc(OC(=O)c2ccco2)c2c(C)cc(=O)oc2c1,30.8*,43.9*
COc1ccc(Cl)cc1Nc1nc(C)cc(C)c1C(N)=O,2.9,-3.6
CC1(C)c2ssc(=S)c2-c2ccccc2N1C(=O)c1ccco1,33.9*,3.9
CCOc1cc(S(=O)(=O)N(Cc2ccccc2)Cc2ccccc2)c(OCC)cc1-n1cnnn1,2.4,44.7*
Cc1ccc(S(=O)(=O)NC2(C(=O)O)CCCCC2)cc1,16.0,-2.9
COc1cc(OC)cc(-c2nc3ccccc3c(=O)o2)c1,15.4,-4.2
Cc1ccc(NC(=O)CCn2cccc2)cc1,3.5,44.4*
FC(F)(F)c1cnc(Oc2ccc(-c3nnco3)cc2)c(Cl)c1,30.8*,-0.8
COCCNC(=O)COC(=O)/C=C/c1c(C)nn(Cc2ccc(Cl)cc2Cl)c1Cl,6.1,9.5
COc1ccc(NC(=O)CN2CCN(C3c4ccccc4-c4ccccc43)CC2)cc1,8.2,6.4
CC1=C(C(=O)OC(C)C)C(c2coc3ccccc3c2=O)C2=C(CCCC2=O)N1 (stereo not given),7.4,50.4*
CCn1nc(CC(=O)Nc2nnc(CC(=O)N3CCOCC3)s2)c2ccccc2c1=O,4.8,-5.2
COc1ccc(OCCSc2ncn[nH]2)cc1,-15.3,42.7*
CCOC(=O)N=S(=O)(Oc1ccc([N+](=O)[O-])cc1)c1ccccc1 (stereo not given),6.3,43.5*
O=C(CCCN1C(=O)c2ccccc2C1=O)NCC1CCCO1 (stereo not given),-11.1,44.1*
CCN(CC)C(=O)C(Sc1ccccc1)c1ccccc1 (stereo not given),7.5,-0.1
Cc1cccn2c(=O)c3cc(C(=O)N4CCc5ccccc5C4)n(C)c3nc12,-12.1,0.7
SMILES,FXIIa inh,FXIa inh
COc1ccc(C(=O)N(Cc2ccccc2)Cc2cc3cc4c(cc3[nH]c2=O)OCCO4)cc1,1.7,-9.7
Cc1ccc(OCCn2cc(Br)c(=O)[nH]c2=O)cc1,0.9,-0.7
CCc1ccc(CC2S/C(=C(\C#N)C(C)=O)NC2=O)cc1 (stereo not given),6.7,49.3*
CC1CCCC(NC(=O)CSc2nnnn2C)C1C (stereo not given),5.6,-1.5
CC1CCCN(C(c2cccs2)c2nnnn2Cc2ccccc2)C1 (stereo not given),12.3,-2.7
O=C(CSc1ncn[nH]1)NCCOc1ccccc1,-1.2,-2.4
CCOC(=O)C1=C(C)NC2=C(C(=O)CC(C)(C)C2)C1c1coc2ccccc2c1=O (stereo not given),5.0,6.6
Cc1cc(S(=O)(=O)Nc2cc(C)c(O)c(C)c2)c(C)s1,-3.8,-6.2
CCOc1ccc(NC(=O)C2CCCN(S(=O)(=O)c3cccc4nsnc34)C2)cc1 (stereo not given),16.1,-4.2
Cn1nnnc1SCC(=O)N(C1CCCCC1)C1CCCCC1,-14.3,105.5*
CCOC(=O)c1ccc(CC2S/C(=C(\C#N)C(C)=O)NC2=O)cc1 (stereo not given),13.2,2.8
O=C(Oc1ccc(OC(=O)N2CCOCC2)cc1)c1ccccc1,1.1,6.2
Cc1ccc2c(c1)-c1c(ssc1=S)C(C)(C)N2C(=O)c1ccco1,8.2,7.1
Cn1c(Cn2nnc(-c3ccccc3)n2)nnc1SCc1ccccc1Cl,3.5,-2.7
O=C(NCc1ccc2c(c1)OCO2)C1CCCN(S(=O)(=O)c2cccc3nonc23)C1 (stereo not given),3.4,8.4
CC(c1ccccc1)n1cc(C(=O)NCc2ccccn2)nn1 (stereo not given),7.5,4.2
Cc1ccc(NC(=O)NCc2ccc3c(c2)OCO3)cc1,2.7,-4.7
NC(Cc1ccc(Oc2ccc(O)cc2)cc1)C(=O)O (stereo not given),4.1,7.2
Cc1ccc(C)c(S(=O)(=O)Nc2ccc3scnc3c2)c1,3.2,0.7
COC(=O)CSc1nnc(C)n1-c1cccc(OC)c1,1.3,43.3*
COc1ccc(S(=O)(=O)N2CCC(C(=O)NC3CC3)CC2)cc1Cl,-0.8,-1.3
COC(=O)c1[nH]c2ccc(Br)cc2c1NC(=O)CN1CCCc2ccccc21,3.4,44.7*
Cc1ccc(S(=O)(=O)CC#CCOC(=O)c2ccc([N+](=O)[O-])cc2)cc1,9.4,-0.2
Cn1c(=O)c2c(nc(NCC3CCCO3)n2Cc2cccc(Br)c2)n(C)c1=O (stereo not given),5.2,2.6
Cc1ccc(NC(=O)C2(S(=O)(=O)c3ccc(C)cc3)CC2)cc1,30.1*,0.3

# Compound activity (PubChem)
